Laboratory results: PMC5540273 (PLoS ONE, 2017)

Tested on: CDKL3
Conditions: concentration: 1 μM, replicates: in singlicate; n = 1
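Note: KINOMEscan kinase panel screen.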

Row | Structure (SMILES) | %Inh [%]
1 | O=C(Nc1cccc(-c2nn3ncccc3c2-c2ccnc(Nc3ccccc3)n2)c1)c1c(F)cccc1F [GSK198271] | 0
2 | CN(C)Cc1ccc(-c2ccc3c(Nc4ccc(Oc5ccccn5)cc4)ccnc3c2)o1 [GW567148] | 0
3 | C[C@@H](Oc1cc(-n2cnc3cc(-c4ccnc(NCCS(C)(=O)=O)c4)ccc32)sc1C(N)=O)c1ccccc1Cl [GSK907232] | 0
4 | O=C(O)C(F)(F)F.O=C(O)C(F)(F)F.O=c1[nH]ccc2nc(N[C@@H]3CCCNC3)nc(Nc3ccc(S(=O)(=O)N4CCOCC4)cc3)c12 [GSK2177277] | 0

Tested on: CDKL5
Conditions: concentration: 1 μM, replicates: in singlicate; n = 1

Row | Structure (SMILES) | %Inh [%]
5 | Cl.Cl.NCC(C(=O)Nc1cc(Br)c(-c2ccnc3[nH]ccc23)s1)c1ccccc1 (centres unmarked) [GSK1269851] | 0
6 | Cl.c1ccc(-c2ccc3c(Nc4ccc5[nH]ncc5c4)ccnc3c2)nc1 [GW440137] | 0
7 | NCCCC(NC(=O)c1cc(Br)c(-c2ccnc3[nH]ccc23)s1)c1ccccc1.O=C(O)C(F)(F)F.O=C(O)C(F)(F)F (centres unmarked) [GSK1287544] | 0
8 | Cl.Cl.NCC(NCc1ccc(-c2ccnc3[nH]ccc23)s1)c1ccccc1 (centres unmarked) [GSK1321565] | 0
9 | Cc1ccc(S(=O)(=O)Nc2ccc(Nc3nccc(Nc4cccc5[nH]ncc45)n3)cc2)cc1 [GSK581271] | 0
10 | O=C(Nc1cccc(Oc2ccc3nc(NC(=O)C4CC4)cn3n2)c1)c1ccccc1C(F)(F)F | 7
11 | COc1cccc(NC(=O)NC2CCN(c3ccnc(Nc4cc(OC)c(OC)c(OC)c4)n3)C2)c1 (centres unmarked) [GSK1379763] | 0
12 | Cl.Cl.NCC(NC(=O)c1cc(-c2ccccc2)c(-c2ccnc3[nH]ccc23)s1)c1ccccc1 (centres unmarked) [GSK1321561] | 0
13 | Cc1cccc(NC(=O)Nc2ccc(Oc3ncnc4ccn(C)c34)cc2)c1 | 0
14 | COc1cc(Nc2nccc(-c3c(-c4cccc(NC(=O)c5c(F)cccc5F)c4)nn4ncccc34)n2)cc(OC)c1OC [GSK327238] | 10
15 | COc1cc(Nc2nccc(N3CCC(NC(=O)Nc4cccc(C(C)=O)c4)C3)n2)cc(OC)c1OC (centres unmarked) [GSK1379753] | 0
16 | Cc1ccc(C)c(NC(=O)NC2CCN(c3ccnc(Nc4ccc(F)cc4)n3)C2)c1 (centres unmarked) [GSK1379720] | 0
17 | COc1ccc(CNC(=O)NC2CCN(c3ccnc(Nc4ccc(F)cc4)n3)CC2)cc1 [GSK1379788] | 0
18 | Nc1ncc(-c2cccnc2)c2scc(-c3ccc4c(c3)CCN4C(=O)Cc3ccccc3)c12 [GSK683281] | 7
19 | O=C(Nc1n[nH]c2cc(-c3ccoc3)ccc12)C1CC1 [SB-738481] | 50
20 | O=c1[nH]cc(-c2ccc(N3CCOCC3)cc2)c2sc(-c3cn[nH]c3)cc12 [GSK2276055] | 0
21 | Nc1n[nH]c2cnc(-c3ccccc3)cc12 [SB-642124] | 0
22 | O=C(Nc1cccc(-c2nn3ccccc3c2-c2ccnc(Nc3cccc(C(F)(F)F)c3)n2)c1)c1c(F)cccc1F [GSK292658] | 0
23 | CN(c1ccc(NC(=O)Nc2cc(C(F)(F)F)ccc2F)cc1)c1ccnc(Nc2ccc(S(N)(=O)=O)cc2)n1 [GW809893] | 26

Row | Structure (SMILES) | %Inh [%]
24 | CNC(=O)c1ccccc1Nc1nc(Nc2ccc(N3CCOCC3)cc2)ncc1Cl.Cl [GSK1576028] | 0
25 | COC(=O)Nc1nc2ccc(Oc3ccc(NC(=O)Nc4cc(C(F)(F)F)ccc4F)cc3)cc2n1C.Cl [GW692089] | 0
26 | COc1cc2c(cc1OCCN1CCNCC1)ncc1c3ccc(C#N)cc3[nH]c21 | 0
27 | O=C(NC1CCN(c2ccnc(Nc3ccc(F)cc3)n2)C1)c1cc2ccccc2s1 (centres unmarked) [GSK1379716] | 5
28 | Oc1cc(Nc2ccnc3cc(I)ccc23)ccc1F [GW552771] | 0
29 | CCn1c(-c2nonc2N)nc2c(C#CC(C)(C)O)ncc(OCCCCN)c21.O=C(O)C(F)(F)F.O=C(O)C(F)(F)F [GSK507274] | 10
30 | CC(=O)Nc1nc2cnc(Nc3cc(NC(=O)c4cccc(C5(C#N)CC5)c4Cl)ccc3C)nc2s1 | 0
31 | O=C(Nc1ccccc1F)NC1CCN(c2ccnc(Nc3ccc(F)cc3)n2)CC1 [GSK1379800] | 0
32 | O=C(Nc1n[nH]c2nc(-c3ccc(O)cc3)ccc12)C1CC1 [SB-710363] | 41
33 | c1ccc(Oc2ccc(Nc3ccnc4cc(-c5ccc(CNCCN6CCOCC6)o5)ccc34)cc2)nc1 [GW567145] | 0
34 | COc1cccc(C(=O)Nc2cccc(Oc3ccc4nc(NC(=O)C5CC5)cn4n3)c2)c1 | 0
35 | Cc1occc1-c1ncc(OC[C@@H](N)Cc2c[nH]c3ccccc23)cc1-c1ccc2[nH]nc(C)c2c1.O=C(O)C(F)(F)F [GSK682037] | 0
36 | COCCOCCOc1cc2ncc3c4ccc(C#N)cc4[nH]c3c2cc1OC | 0
37 | Cn1cc(-c2ccc3c(c2)CCN3C(=O)Cc2cccc(Cl)c2)c2c(N)ncnc21 [GSK2606590] | 4
38 | O=C(Nc1cccc(-c2nn3ncccc3c2-c2ccnc(Nc3ccccc3)n2)c1)c1c(F)cccc1F [GSK198271] | 6
39 | CN(C)Cc1ccc(-c2ccc3c(Nc4ccc(Oc5ccccn5)cc4)ccnc3c2)o1 [GW567148] | 0
40 | C[C@@H](Oc1cc(-n2cnc3cc(-c4ccnc(NCCS(C)(=O)=O)c4)ccc32)sc1C(N)=O)c1ccccc1Cl [GSK907232] | 0
41 | O=C(O)C(F)(F)F.O=C(O)C(F)(F)F.O=c1[nH]ccc2nc(N[C@@H]3CCCNC3)nc(Nc3ccc(S(=O)(=O)N4CCOCC4)cc3)c12 [GSK2177277] | 42
